# CYP2C9 inhib: blocks human cytochrome P450 2C9; inhibition, % at 5 µM; 20% of 96,000 active; CYP2C9 Supersomes, luciferin-H conversion, luminescence; P11712;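 active = blocking of liver enzyme CYP2C9 beyond about 50% at 5 µM, limit read from the data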
# CYP2C19 act: increases human CYP2C19 enzyme activity | P33261 | recombinant CYP2C19, luciferin-H EGE luminescence; active compounds read high; 0 = fully inhibited enzyme, 1 = untreated enzyme | activation factor at 5 µM | 96,000 tested, under 10 active | AID 1025;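 active = activation factor of at least 2 at 5 µM in the primary screen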
# sEH inhibitor: inhibitors of human soluble epoxide hydrolase; inhibition, % at 2 µM; P34913; recombinant human sEH enzymatic activity assay; 0.34% of 91,000 active; in the data active = inhibition above about 80%
# Target sequence (P34913 whole entry, looked up): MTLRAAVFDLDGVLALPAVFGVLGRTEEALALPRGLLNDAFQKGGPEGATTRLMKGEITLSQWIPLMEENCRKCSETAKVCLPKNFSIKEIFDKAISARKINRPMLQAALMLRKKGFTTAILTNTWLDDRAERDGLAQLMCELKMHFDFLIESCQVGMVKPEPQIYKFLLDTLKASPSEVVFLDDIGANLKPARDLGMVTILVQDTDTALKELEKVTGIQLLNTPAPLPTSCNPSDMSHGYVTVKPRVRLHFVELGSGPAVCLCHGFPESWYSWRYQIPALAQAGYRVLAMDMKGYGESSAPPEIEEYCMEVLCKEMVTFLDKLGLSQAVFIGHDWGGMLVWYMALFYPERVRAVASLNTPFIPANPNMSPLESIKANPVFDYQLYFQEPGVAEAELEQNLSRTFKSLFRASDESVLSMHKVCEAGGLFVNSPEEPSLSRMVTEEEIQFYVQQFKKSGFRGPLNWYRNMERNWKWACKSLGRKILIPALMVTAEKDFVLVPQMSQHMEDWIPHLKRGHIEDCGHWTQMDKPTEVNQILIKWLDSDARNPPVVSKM
# CYP2C19 inh: human CYP2C19 inhibition; inhibition, % at 5 µM; P33261; AID 778; CYP2C19 Supersomes, luciferin-H EGE luminescence, 30 min; 21% of 96,000 active;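 active = CYP2C19 inhibition above a set limit at 5 µM in the primary screen, cut at about 50% in these data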
# sEH activator: increases human soluble epoxide hydrolase activity. 0.04% of 91,000 active. purified human sEH enzymatic activity, activator screen. activation, % at 2 µM. P34913; in the data active = activation above about 37%
# CYP2C9 act: CYP2C9 (human) activation; P11712; recombinant CYP2C9, luciferin-H conversion, luminescence; active compounds read high; factor 1 = untreated enzyme, 0 = blocked; activation factor at 5 µM; 1.4% of 96,000 active;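 active = activation factor of 2 or more for CYP2C9 at a 5 µM dose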
# Numbers stand for hits; i = inactive; nt = no result given. In the library only some 27% were active in any assay of this set; here they are far more common.
SMILES,CYP2C9 inhib,CYP2C19 act,sEH inhibitor,CYP2C19 inh,sEH activator,CYP2C9 act
O=C(CSc1n[nH]c(-c2ccccc2Br)n1)NC(=O)NCc1ccco1,59,i,nt,i,nt,i
COc1ccc(-c2nnc(SCC(=O)Nc3ccc4c(c3)OCCO4)n2N)cc1OC,58.3,i,i,i,i,i
COc1ccccc1NC(=S)NC(=O)c1ccc(-c2ccc(Cl)cc2)o1,i,i,i,i,i,i
CCOc1ccccc1-c1nc(-c2ccc(C)nc2OC)no1,i,i,i,i,i,i
COc1ccc2cc(CN(Cc3cccnc3)S(=O)(=O)c3ccccc3)c(=O)[nH]c2c1,i,i,i,i,i,i
CCc1ccc(C(=O)COC(=O)c2ccc(-c3nnc(-c4ccccc4)o3)cc2)cc1,i,i,i,63.9,i,i
COc1ccc(C(=O)Nc2cc(OC)nc(OC)n2)cc1,nt,nt,i,nt,i,nt
COc1ccc(Nc2nc(N)nc(CN3CCOCC3)n2)cc1,i,i,i,i,i,i
CCCCOc1ccc(C(=O)Nc2ccncc2)cc1,99,i,i,99,i,i
COc1ccc2c(CC(=O)OCC(=O)NC(=O)c3cccn3C)coc2c1,i,i,i,i,i,i
COc1cc(C2C(C#N)=C(N)Oc3n[nH]c(C)c32)cc2c1OCO2 (stereo unspecified),63,i,nt,55,nt,i
COc1ccc(OC)c(N(CC(=O)N2CCC(C)CC2)S(=O)(=O)c2ccccc2)c1,52.1,i,i,i,i,i
COc1ccc(CN(Cc2cc3ccc(C)cc3[nH]c2=O)Cc2nnnn2C2CCCC2)cc1,93,i,nt,93,nt,i
c1ccc(-c2ccc(-c3nc(-c4ccncc4)no3)cc2)cc1,72,i,nt,80,nt,i
CS(=O)(=O)N(CC(=O)N1CCc2ccccc2C1)Cc1ccc(Cl)cc1,85,i,i,88,i,i
CCOC(=O)Cn1nc(C)n(-c2ccccc2)c1=O,i,i,i,i,i,i
COc1ccccc1Nc1nc(-c2sc(NC(=O)CC(C)C)nc2C)cs1,54,i,i,i,i,i
CCc1ccc(N2CC(C(=O)Nc3cc(C)ccc3F)CC2=O)cc1 (stereo unspecified),91,i,i,86,i,i
c1ccc2c(Nc3nnc(-c4ccncc4)s3)cccc2c1,90.1,i,i,96.5,i,i
c1coc(-c2nnc3sc(C4CCCCC4)nn23)c1,i,i,nt,i,nt,i
Cc1cccc(N(C)S(=O)(=O)c2ccc3c(c2)CCC(=O)N3)c1,i,i,i,i,i,i
Cc1ccc(CNC(=O)C2CCCCC2C(=O)O)cc1 (stereo unspecified),i,i,i,i,i,i
Cc1oc(-c2ccccc2Cl)nc1CSCC(=O)N1CCCC1,i,i,nt,93.0,nt,i
Cc1ccc(C)c(S(=O)(=O)NC(CC(C)C)C(=O)O)c1 (stereo unspecified),i,i,i,i,i,i
CCc1noc(N)c1C(=O)Nc1ccc(F)c(Cl)c1,i,i,i,i,i,i
SMILES,CYP2C9 inhib,CYP2C19 act,sEH inhibitor,CYP2C19 inh,sEH activator,CYP2C9 act
O=S(=O)(Cc1cccc(F)c1)c1c[nH]c2ccccc12,81,i,nt,100,nt,i
Cc1ccccc1NC(=O)NCC1CCCO1 (stereo unspecified),i,i,i,i,i,i
Oc1oc(-c2ccccc2)nc1C=Nc1ccccc1,i,i,i,i,i,i
CC(C)OC(=O)C1=C2SCC(=O)N2C(N)=C(C#N)C1,i,i,i,76,i,i
C=CCOC(=O)C1=C(C)NC(=O)NC1c1ccc(OC(=O)c2ccco2)c(OC)c1 (stereo unspecified),i,i,i,i,i,i
COc1ccc(CCNC(=O)CSc2nc(N)c(C#N)c(-c3cccs3)c2C#N)cc1OC,i,i,i,i,i,i
CC1CCCCN1S(=O)(=O)c1ccc(NC(=O)c2ccco2)cc1 (stereo unspecified),72.2,i,i,59.2,i,i
Cc1ccnc2nc(C(=O)Nc3ccc(N4CCOCC4)cc3)nn12,i,i,i,54.2,i,i
CC1(C)N=C(N)NC(Nc2ccccc2)=N1,nt,nt,i,nt,i,nt

# High-throughput results as filed in PubChem.
